Data as given in PubChem BioAssay (EPA / NIEHS).
“And” between values parts separate entries of the source, which are not always exact repeats. Identical values can stand only once. Records with an inconclusive call do not appear. The source made the active and inactive calls. Rule for the calls, unless noted: active = hit-call score of the fitted dose curve at least 0.9, where 1 is the maximum; inconclusive = response in the unintended direction; inactive = score below 0.9.

What was measured:
[1] = Tanguay_ZF_120hpf_TRUN_legacy: (Legacy) Oregon State University Tanguay Lab 120 Hour Post-fertilization zebrafish Assay for Truncated Body (AID 2283655)
In short: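 5D wild-type larvae; pronase dechorionation; static exposure 6→120 hpf, 28C; DMSO 0.64% final; 5uM trimethyltin chloride positive control. Readout: presence/absence of truncated body, analyzed relative to DMSO.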

[2] = Tanguay_ZF_120hpf_NC_legacy: (Legacy) Oregon State University Tanguay Lab 120 Hour Post-fertilization zebrafish Assay for Notochord and Tail Malformation (AID 2283656)
In short: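 Binary scoring of notochord distortion by brightfield microscopy; embryos dying were not scored. Wild-type Tropical 5D embryos, chorion removed, exposed singly and statically from 6 to 120 hpf, 28C, sealed, 0.64% DMSO.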

[3] = Tanguay_ZF_120hpf_TR_legacy: (Legacy) Oregon State University Tanguay Lab 120 Hour Post-fertilization zebrafish Assay for Touch Response (AID 2283667)
In short: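 Readout is presence or absence of touch response in 120 hpf zebrafish larvae, assessed by brightfield observation after continuous static exposure at 28C. Final vehicle was 0.64% (vol/vol) DMSO.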

[4] = CCTE_Padilla_ZF_144hpf_TERATOSCORE: (Legacy) CCTE's 144 Hour Post-fertilization zebrafish Assay Teratoscore, Padilla Lab (AID 2283679; active = hit-call score of the fitted dose curve at least 0.9, where 1 is the maximum; inactive = score below 0.9;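 for AC50: teratogenicity score from eye scoring of death hatching and malformations at 144 hpf; higher score means more developmental defects relative to DMSO baseline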)
Excerpt: CCTE_Padilla_ZF_144hpf is a whole embryo, multiplexed assay. Zebrafish embryos were exposed to chemicals starting 6 hr post-fertilization for 5 days in 96-well plates. Developing larvae were examined microscopically daily for malformation and mortality.CCTE_Padilla_ZF_144hpf_TERATOSCORE is one of one assay component(s) measured or calculated from the CCTE_Padilla_ZF_144hpf assay. It is designed to make measurements of developmental malformations and mortality as detected with brightfield microscopy.Data from the assay component CCTE_Padilla_ZF_144hpf_TERATOSCORE was analyzed into 1 assay endpoint. This assay endpoint, CCTE_Padilla_ZF_144hpf_TERATOSCORE, was analyzed in the positive analysis fitting direction relative to DMSO as the negative control and baseline of activity. Using a type of morphological reporter, gain-of-signal activity can be used to understand changes in developmental defect as they relate to the whole embryo. To generalize the intended target to other relatable targets, this assay endpoint is annotated to the malformation intended target family, where the subfamily is total.
Zebrafish husbandry: Wild type adult zebrafish (Danio rerio; undefined outbred stock obtained from Aquatic Research Organisms, Hampton, NH, 03842) were housed in an AAALAC-approved animal facility at 28C with a 14:10 h light: dark cycle (lights on at 08:30 h). Adult fish (2-3 females per male; density = 15-20 adults per tank) were kept in one of several 9-liter (L) flow-through colony tanks (Aquaneering Inc., San Diego, CA). All adults in a colony tank were placed in a 2 L (static) breeding tank (Aquatic Habitats, Apopka, FL) one hour prior to light onset. Typically, adults from two to three colony tanks were mated on the same day. Two hours after light onset the adults were returned to the colony tank. All embryos were gathered from each breeder tank, pooled, and placed in a 28C water bath for 2 h, followed by two washes with 0.06% bleach (v/v) in 10% Hanks' Balanced Salt Solution (13.7 mM NaCl 0.54 mM KCl, 25 uM Na2HPO4, 130 uM CaCl2 100 um MgSO4 and 420 um NaHCO3,), hereafter referred to as Hanks' solution, for 5 min in order to remove any residual bacteria or fungi. Immediately following washing, the embryos were examined, and healthy embryos were separated from dead or unfertilized eggs and moved into fresh Hanks'. Single Concentration Study: The chemicals were arrayed on a 96-well stock plate, 80 chemicals per plate, 20 mM concentration of each, with 16 DMSO (vehicle) controls. The embryos were exposed to the chemicals (80 Mfinal concentration, renewed daily) by immersion from 0 dpf until 5 dpf. Eighty micromolar was chosen as the highest concentration for two reasons (1) because the stock solutions were prepared at 20 mM in 100% DMSO. On 6 dpf, each embryo/larva was assessed for viability, hatching status and malformations. There were 4 embryos per concentration per chemical (each embryo on a separate microtiter plate). […] Chemical exposures: Zebrafish embryos were exposed in 96-well plates. Briefly, on day 0, approximately 6-8 h after fertilization, zebrafish embryos (with chorions) were placed 1 embryo per well in Millipore Multiscreen Nylon mesh plates (catalog number MANMN4050, Millipore Corp, Bedford, MA) and exposed to nominal concentrations of the chemicals. In each well, 1 ul of the chemical in DMSO from the stock plate was diluted with 250 ul of 10% Hanks' solution; the final DMSO concentration was 0.4% (v/v) in all wells; vehicle controls receives DMSO only. Each plate was sealed with a non-adhesive material (Type A, BioRad, Hercules, CA), covered with a lid, and wrapped in Parafilm to minimize evaporation. All embryos and larvae were kept in a 26C incubator with a 14:10 h light-dark cycle (with lights on at 08:30 h and off at 22:30 h). […]

[5] = tested on: Thyroperoxidase (TPO), gene 54314; test: CCTE_Simmons_AUR_rTPO: CCTE's Amplex UltraRed Assay for Thyroperoxidase (TPO) Inhibition, Simmons Lab (AID 2283662);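 for AC50: potency for loss of signal meaning inhibition of peroxidase activity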
In short: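 Rat thyroid microsomes (5 ug protein) were incubated with test compound (8 concentrations, 5 nM–87.5 uM final, 0.5% DMSO), 25 uM Amplex UltraRed and 300 uM H2O2 in 200 mM phosphate buffer for 30 min at 37C in the dark; fluorescence read at 544/590 nm.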

[6] = CCTE_Simmons_CellTiterGLO_HEK293T: Viability Assessment in CCTE's Assays for Thyroperoxidase (TPO) Inhibition, Simmons Lab (AID 2283665);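 for AC50: cells exposed to compound for 24 h before readout; actives reduce ATP signal below DMSO vehicle meaning cytotoxicity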
In short: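 Luciferase-coupled ATP content after 24 h exposure gives viability; 8-point series from 5 nM to 87.5 uM final in 0.5% DMSO. Human HEK293T cells, 1% FBS medium, three biological replicates, dichlone positive control.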

[7] = STM_H9_OrnithineISnorm_perc: Stemina devTOX quickPredict H9 human embryonic stem cell (hESC)-based Assay for Ornithine (ORN) Metabolite Biomarker, Normalized (AID 2283712; active = hit-call score of the fitted dose curve at least 0.9, where 1 is the maximum; inactive = score below 0.9;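 note: ornithine released into spent medium during last day measured by mass spectrometry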)
In short: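 Ornithine in spent medium from the last 24 h of a 72 h exposure, deproteinised and quantified by UPLC-HRMS against an isotope-labelled internal standard, expressed relative to 0.1% DMSO. Pluripotent H9 cells; compound refreshed every 24 h.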

[8] = read-out: solute carrier (SLC10A1), SLC10A1 (gene 6554); test: LTEA_HepaRG_SLC10A1: Life Technologies and Expression Analysis (LTEA) Assay for solute carrier (SLC10A1) using HepaRG (AID 2283657; active = hit-call score of the fitted dose curve at least 0.9, where 1 is the maximum; inactive = score below 0.9); conditions: mRNA level, 48 h; actives raise or lower the signal
In short: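 Cryopreserved HepaRG cells are thawed, plated and cultured 48 h; medium is then switched to serum-free induction medium and chemicals added (8 points, max 100 uM, 0.5% DMSO). After 48 h, RNA is isolated and SLC10A1 quantified by qRT-PCR.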

[9] = read-out: matrix metalloproteinase-1 (MMP1), MMP1 (gene 4312); test: LTEA_HepaRG_MMP1: Life Technologies and Expression Analysis (LTEA) Assay for matrix metalloproteinase-1 (MMP1) using HepaRG (AID 2283658; active = hit-call score of the fitted dose curve at least 0.9, where 1 is the maximum; inactive = score below 0.9); conditions: mRNA level, 48 h; actives raise or lower the signal
In short: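 Bidirectional concentration-response fitting relative to 0.5% DMSO gives the endpoint, derived from MMP1 mRNA levels (qRT-PCR) in human HepaRG cells treated 48 h with chemicals up to 100 uM.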

[10] = read-out: Cytochrome P450 (CYP24A1_1), CYP24A1 (gene 1591); test: LTEA_HepaRG_CYP24A1_1: Life Technologies and Expression Analysis (LTEA) Assay for Cytochrome P450 (CYP24A1_1) using HepaRG (AID 2283671; active = hit-call score of the fitted dose curve at least 0.9, where 1 is the maximum; inactive = score below 0.9); conditions: mRNA level, 48 h; actives raise or lower the signal
In short: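 Cultures of human HepaRG were treated in duplicate for 48 h (0.5% DMSO vehicle, highest dose 100 uM). CYP24A1 mRNA by qRT-PCR, normalized to ACTB, GAPDH, POLR2A.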

CCCCc1oc2ccccc2c1C(=O)c1cc(I)c(OCCN(CC)CC)c(I)c1
outcome [1]: inactive
outcome [2]: inactive
outcome [3]: inactive
AC50 [4]: 7.89 µM (active)

CC(=O)Nc1ccc(O)cc1
outcome [1]: inactive
outcome [3]: inactive

CCCCCCCCCCCC
AC50 [5]: 43.8 µM (active)
AC50 [6]: 31.8 µM (active)

O=C1OC2(c3ccccc31)c1cc(I)c(O)c(I)c1Oc1c2cc(I)c(O)c1I
AC50 [5]: 16 µM (active)
AC50 [6]: 5.7 µM (active)

CS(=O)(=O)c1ccc([C@@H](CC2CCCC2)C(=O)Nc2cnccn2)cc1Cl
outcome [1]: inactive
outcome [2]: inactive
outcome [3]: inactive
AC50 [4]: 58.6 µM (active)

N=C(N)c1ccc(OCCCCCOc2ccc(C(=N)N)cc2)cc1
outcome [1]: inactive
outcome [2]: inactive
outcome [3]: inactive
AC50 [4]: 41.4 µM (active)

C[C@]12CC[C@@H]3c4ccc(O)cc4CC[C@H]3[C@@H]1C[C@@H](O)[C@@H]2O
AC50 [5]: 11.9 µM (active)
outcome [6]: inactive

Cc1cc(Cc2cc(C)cc(C(C)(C)C)c2O)c(O)c(C(C)(C)C)c1
AC50 [5]: 1.04 µM (active)
AC50 [6]: 6.57 µM (active)

Cc1[nH]nc2c1N=C(c1ccccc1Cl)c1cc([N+](=O)[O-])ccc1N2
outcome [1]: inactive
outcome [2]: inactive
AC50 [5]: 2.9 µM (active)
AC50 [6]: 15.2 µM (active)
outcome [3]: inactive
AC50 [4]: 1.32 µM (active)
AC50 [7]: 2.08 µM (active)

CCCCC(CC)C(=O)O (stereo not drawn)
outcome [2]: inactive
outcome [3]: inactive
AC50 [7]: 0.134 µM (active)

Cc1cc(C(C)(C)C)c(O)c(C(C)(C)C)c1
AC50 [5]: 2.84 µM (active)
AC50 [6]: 24.5 µM (active)

CN(C)CCOC(c1ccccc1)c1ccccc1
AC50 [1]: 24.8 µM (active)
outcome [2]: inactive
AC50 [3]: 32.7 µM (active)

CN(Cc1cnc2nc(N)nc(N)c2n1)c1ccc(C(=O)N[C@@H](CCC(=O)O)C(=O)O)cc1
outcome [1]: inactive
outcome [2]: inactive
AC50 [5]: 9.76 µM (active)
AC50 [6]: 0.0489 µM (active)
outcome [3]: inactive
AC50 [7]: 0.0773 µM (active)

O=C(c1ccccc1)c1ccccc1
outcome [1]: inactive
outcome [2]: inactive
outcome [3]: inactive
AC50 [4]: 15.1 µM (active)

Cc1cc(C(=C2C=CC(=Nc3ccc(S(=O)(=O)O)cc3)C=C2)c2ccc(Nc3ccc(S(=O)(=O)O)cc3)cc2)cc(S(=O)(=O)O)c1N
AC50 [5]: 29.4 µM (active)
outcome [6]: inactive

O=C(CCCN1CCC(O)(c2ccc(Cl)cc2)CC1)c1ccc(F)cc1
outcome [1]: inactive
outcome [2]: inactive
outcome [3]: inactive
AC50 [4]: 0.664 µM (active)
outcome [7]: inactive

CC(C)c1c(C(=O)Nc2ccccc2)c(-c2ccccc2)c(-c2ccc(F)cc2)n1CC[C@@H](O)C[C@@H](O)CC(=O)O
AC50 [4]: 2.65 µM (active) and 3.07 µM (active)

OCC(CO)(CBr)CBr
outcome [1]: inactive
outcome [2]: inactive
outcome [3]: inactive
outcome [7]: inactive

CCCCCCc1ccc(N)cc1
AC50 [5]: 0.0476 µM (active)
AC50 [6]: 11.3 µM (active)

CCCCCCCCCCCCOC(=O)c1cc(O)c(O)c(O)c1
AC50 [5]: 1.05 µM (active)
AC50 [6]: 5.48 µM (active)

CCCCCCCCCCCCCCC
outcome [1]: inactive
outcome [2]: inactive

O=C1NS(=O)(=O)c2ccccc21
outcome [1]: inactive
outcome [2]: inactive
outcome [3]: inactive
AC50 [7]: 0.113 µM (active)

CCc1cccc(CC)c1N(COC)C(=O)CS(=O)(=O)O
outcome [5]: inactive
outcome [6]: inactive

NC(=NCCCCCCN=C(N)/N=C(\N)Nc1ccc(Cl)cc1)/N=C(\N)Nc1ccc(Cl)cc1
outcome [5]: inactive
AC50 [6]: 7.96 µM (active)

CCCCC=O
outcome [1]: inactive
outcome [2]: inactive
outcome [8]: inactive
outcome [9]: inactive
outcome [3]: inactive
outcome [10]: inactive
AC50 [4]: 105 µM (active)

CCC(C)c1ccccc1O (stereo not drawn)
outcome [1]: inactive
outcome [2]: inactive
outcome [3]: inactive

CCCCCCCCCCCCOS(=O)(=O)O
outcome [1]: inactive
outcome [3]: inactive
outcome [4]: inactive

COc1cc([N+](=O)[O-])ccc1N
outcome [5]: inactive
AC50 [6]: 19.1 µM (active)
